In the OligoGym collection:

Each sequence was assayed against ARHGAP5 (assay: pooled miR-30 sensor sort-seq; sequence = guide strand). Conditions: shRNA.
Further: reference of the scale not given here.

Row | Sequence | sensor-assay potency score (higher = more potent)
1 | TTTGAATATTGTCTTGGTCAGT | -0.551
2 | TAAACCTCTCCAGTCATGCTTA | -0.431
3 | TACAAGACCATCATAGATCTTT | 0.493
4 | TTCTACAACAAATTTCATGTTT | -0.238
5 | TTTCTTTCAAACAACATCCCAA | 0.179
6 | TAAGGTTGCATGCAGCAGCAGC | -0.593
7 | TAGATTGATATTATGATCTTGA | 1.05
8 | TTTTTGTCCAAATCCAGCCTGT | -0.169
9 | TTTAGTTATCTACACCGACTGC | -0.686
10 | ATGATCTTGATCAAACTGCTTT | -0.663
11 | TTATGTTGCTGACTAACCCTGT | 0.477
12 | TGAAGTATACTACTGAACCCTG | -0.25
13 | TTCTACACTATACTAAATGTGT | -0.488
14 | TTGCACAACATTATCAACTCAC | 0.731
15 | TAGTAGTAGACAGAAACTCTCG | 0.344
16 | TCAAATAACAAAATCAGCCAGA | -0.237
17 | TTTCTTAACAATTTCTTTCAAG | -0.634
18 | TAATTGTGGTTGTATCAGCTGA | -0.356
19 | TTTTATTTCATTATGGACCATA | -0.301
20 | TTTAGCCACAAGCATGTCCTTG | -0.792
21 | TTCTATAGTATGACTTGGCTTT | 0.162
22 | TTGCTTTTTGTCCAAATCCAGC | -1.64
23 | TTTATGTTGCTGACTAACCCTG | -0.695
24 | TAGTAGACAGAAACTCTCGATT | -0.0895

These sequences were tested against ARHGEF15 in the same assay as above. Conditions: shRNA.

Row | Sequence | sensor-assay potency score (higher = more potent)
25 | TAGGATGTGAGGACAACGGCAG | 0.25
26 | TTGCTGGAGGAGTATTCTGAGG | -1.94
27 | TAACTCAGTCAGCTCTCCCTGG | -0.77
28 | TTGCACAGCCGGAAGCTCCTGC | -0.0952
29 | TTGCTAGAAACCGCTCGCTGAC | -1.26
30 | TATTCTGAGGAGCTTCATCAGG | -0.865
31 | ACATAATCCACATACACCGAGA | -1.37
32 | TTGGAGTAGTCGGTGGGTGGGG | -0.515
33 | TTGCGCTCAGCAGTGGAGCGGT | -0.34
34 | TTGTGGAGAGGAGCCATTGTGG | -1.62
35 | TTTCGGGGTAGTTCTTGTGGAG | -0.734
36 | TGATCTTGCTGACAGCACCCAG | -1.42

The sequences below were run against ARIH1 in the same assay as above. Conditions: shRNA.

Row | Sequence | sensor-assay potency score (higher = more potent)
37 | TAGCGGTTACAGTTGTACCAGG | -0.854
38 | TTGTCTTGTACTTTCTGCTTTA | -0.218
39 | TTAACAGTCGATTGCACTCTAC | -0.996
